Screens as filed in PubChem.
Sampled rows, rich in hits. Any-hit rate of the full collection: about 2.4%.
POLB inh: DNA polymerase beta (human) inhibition. P06746. Potency, µM (series often up to 114 µM), for the others: at the highest dose activity change, negative = inhibition, actives largely listed as inhibitors. 340,000 compounds, 1.3% hits. Pol beta primer extension/strand displacement, fluorescence kinetic; also: % is scaled to controls: 0 for no effect and ±100 for the full control effect
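Human Pol beta at 10 nM; strand-displacement substrate 50 nM final. Compound exposure 15 min at room temperature before start, reaction 10 min at room temperature.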
Pol eta inh: blocks human DNA polymerase eta activity | Q9Y253 | recombinant Pol eta, fluorescent DNA replication assay | Potency, µM (series often up to 114 µM), for the others: at the top dose activity change, negative = inhibition, actives largely listed as inhibitors | 390,000 compounds, 1.2% hits | AID 588591; also: % is scaled to controls: 0 for no effect and ±100 for the full control effect
Target sequence (Q9Y253 whole entry, looked up): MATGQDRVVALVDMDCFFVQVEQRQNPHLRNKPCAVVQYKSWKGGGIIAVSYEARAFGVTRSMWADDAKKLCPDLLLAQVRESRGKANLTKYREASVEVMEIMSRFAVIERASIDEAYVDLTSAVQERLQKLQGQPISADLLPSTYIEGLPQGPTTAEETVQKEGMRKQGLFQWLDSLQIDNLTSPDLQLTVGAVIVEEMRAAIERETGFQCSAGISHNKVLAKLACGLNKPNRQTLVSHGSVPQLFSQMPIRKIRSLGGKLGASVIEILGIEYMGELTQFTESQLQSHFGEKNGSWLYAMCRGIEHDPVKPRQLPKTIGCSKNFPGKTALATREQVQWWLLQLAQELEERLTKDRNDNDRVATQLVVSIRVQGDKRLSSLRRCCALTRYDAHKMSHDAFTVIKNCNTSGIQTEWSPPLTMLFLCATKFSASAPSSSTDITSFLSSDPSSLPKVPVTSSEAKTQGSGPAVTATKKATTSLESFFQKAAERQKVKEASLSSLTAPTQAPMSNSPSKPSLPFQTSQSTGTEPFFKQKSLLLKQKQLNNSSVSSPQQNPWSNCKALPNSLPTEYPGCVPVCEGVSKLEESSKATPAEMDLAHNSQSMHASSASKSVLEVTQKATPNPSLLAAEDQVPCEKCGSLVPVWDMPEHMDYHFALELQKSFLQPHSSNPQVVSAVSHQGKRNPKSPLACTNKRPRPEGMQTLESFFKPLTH
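Fluorescent replication assay: 50 nM final substrate added after a 15 min room-temperature compound preincubation with 10 nM enzyme. Signal taken at 0 min and again at 10 min.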
FEN1 inh: blocks human flap endonuclease 1 | P39748 | Potency, µM (top dose mostly 114 µM), inactives show top-dose activity change, negative = inhibition, hits mostly inhibitors | Recombinant FEN1 flap cleavage, fluorescence, 15 min | 390,000 compounds, 0.35% hits; also: % is scaled to controls: 0 for no effect and ±100 for the full control effect; nearly all actives have a fitted effect of over 65% in size
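Concentration–response screening of FEN1 (10 nM): 15 min compound preincubation at room temperature, reaction started with 50 nM substrate and read at 0 and 15 min. Corrected, normalized data were fitted by a four-parameter Hill equation.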
PGK inhibitor: blocks T. brucei phosphoglycerate kinase. P07378. PGK/GAPDH coupled, Kinase-Glo luminescence, 60 min. Potency, µM (highest dose often 57.5 µM), inactives show at the top dose activity change, negative = inhibition, hits mostly inhibitors. 380,000 compounds, 0.043% hits. AID 602233; also: % is scaled to controls: 0 for no effect and ±100 for the full control effect; nearly all actives have a fitted effect of over 60% in size
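Recombinant glycosomal PGK reaction used 1,3-bisphosphoglycerate generated in-well by GAPDH (100nM final) in 100mM TEA pH 7.6, 5mM MgCl2, 0.01% Tween-20. After 60 minutes at room temperature, ATP was read by Kinase-Glo Plus luminescence end-point.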
Pol iota inh: blocks human DNA polymerase iota activity; Q9UNA4; Pol iota fluorescent replication assay, 10 min; Potency, µM (top dose mostly 115 µM), for the others: at the highest dose activity, negative = inhibition, usual class: inhibitors; 390,000 compounds, 1% hits
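Fluorescent replication assay read twice, at 0 min and 10 min after adding 50 nM (final) substrate. Enzyme (10 nM) and compounds were first incubated 15 min at room temperature; enzyme-free buffer wells were negative controls.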
POLK inh: DNA polymerase kappa (human) inhibition. Q9UBT6. purified Pol kappa, fluorescent DNA synthesis assay, 10 min. Potency, µM (doses to about 107 µM), without a hit: at the top dose activity, negative = inhibition, usual class: inhibitors. 400,000 compounds, 0.53% hits; also: % is scaled to controls: 0 for no effect and ±100 for the full control effect
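Kinetic fluorescence readout at 0 and 10 min followed reaction start with substrate at 50 nM final. Beforehand, enzyme (10 nM Pol kappa) stood 15 min with compound at room temperature; buffer-only wells were negative controls.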
An asterisk follows results filed as active; [ ] = another dose, or the depositor's remark. Calls follow the shape of the dose curve; as a rule, active = well fitted curve in the direction sought with a large enough effect; inconclusive = small, poorly fitted or top-dose-only effect, or another doubt; inactive = no such curve, though single readings can be large; an effect the other way counts as inactive or inconclusive. Potency is read from the fitted curve at half-maximal effect.

CCOc1cc(CNc2ccc(O)cc2)cc(Br)c1OCc1ccccc1 was read as POLB inh -2.4%, Pol eta inh -23.9%, FEN1 inh -21.7%, PGK inhibitor 6.4%, Pol iota inh 39.8µM* and POLK inh -10.0%.
CSc1cccc(NC(=O)CN2C(=O)COc3ccc(S(=O)(=O)N4CCC(C)CC4)cc32)c1 was read as POLB inh 11.2%, Pol eta inh -13.6%, FEN1 inh -19.2%, PGK inhibitor -8.3%, Pol iota inh 8.1% and POLK inh -5.2%.
`O=C(Nc1ccc(S(=O)(=O)Nc2nccs2)cc1)c1cccc(N2C(=O)c3ccccc3C2=O)c1` gave POLB inh -5.8%, Pol eta inh 50.1µM*, FEN1 inh inconclusive, PGK inhibitor inactive, Pol iota inh 70.8µM* and POLK inh inconclusive.
For NC(=O)c1ccsc1NC(=O)COC(=O)c1cnccn1 the results were Pol eta inh inconclusive, FEN1 inh -12.0%, PGK inhibitor -4.0%, Pol iota inh 79.4µM* and POLK inh inconclusive.
Screening COc1ccc(NC(=O)Cn2nnc3sc4c(c3c2=O)CCCC4)cc1 returned POLB inh -26.3%, Pol eta inh -1.5%, FEN1 inh -1.5%, PGK inhibitor -1.1%, Pol iota inh -5.4% and POLK inh -20.7%.
Screening COc1cc2c(NC3CCN(C(C)C)CC3)nc(N3CCCN(C)CC3)nc2cc1OCCCN(C)C returned FEN1 inh 31.6µM*, Pol iota inh inconclusive and POLK inh -17.1%.
Screening OCCN=c1cc(-c2ccccc2)oc2ccc(Cl)cc12 returned POLB inh 89.1µM*, Pol eta inh 2.4%, FEN1 inh inconclusive, PGK inhibitor -5.3%, Pol iota inh inconclusive and POLK inh -7.5%.
O=c1[nH]n2c(=O)c3c([nH]c2c1N=Nc1cccc(Cl)c1)CCC3 was read as POLB inh 8.91µM*, Pol eta inh 20µM*, FEN1 inh inconclusive, PGK inhibitor -9.0%, Pol iota inh 20µM* and POLK inh 89.1µM*.
CSCCC(NS(=O)(=O)c1ccc(C)c(C(=O)O)c1)C(=O)O (configuration not stated) was read as POLB inh 25.1µM*, Pol eta inh inconclusive, FEN1 inh 2.4%, PGK inhibitor -4.6%, Pol iota inh -22.2% and POLK inh -14.6%.
For Cc1nn(C)c(C)c1S(=O)(=O)N(CC(=O)N1CCN(c2ccccc2)CC1)c1ccc(C(C)C)cc1 the results were POLB inh 30.3%, Pol eta inh -1.6%, FEN1 inh 0.8%, PGK inhibitor inactive, Pol iota inh -12.1% and POLK inh -7.8%.
For Cc1ccc(-c2cc(C(=O)Nc3ccc(SC(F)F)cc3)no2)cc1F the results were POLB inh 38.2%, Pol eta inh -4.8%, FEN1 inh -6.3%, PGK inhibitor 5.4%, Pol iota inh -21.2% and POLK inh inconclusive.
`NC(=S)N/N=C/c1coc2c(ccc3ccccc32)c1=O` gave POLB inh -28.2%, Pol eta inh inconclusive, FEN1 inh 4.4%, PGK inhibitor -5.7%, Pol iota inh inconclusive and POLK inh -7.4%.
For COCCn1c(=O)c(-c2ccccc2)nc2cnc(Nc3cccc(OC)c3)nc21 the results were POLK inh -7.8%[60.1 µM].
Screening CCOc1cc(/C=C2/SC(=S)N(CC3CCCO3)C2=O)ccc1O (configuration not stated) returned POLB inh inconclusive, Pol eta inh -19.4%, FEN1 inh -33.3%, PGK inhibitor -14.9%, Pol iota inh 28.2µM* and POLK inh -18.0%.
Screening CC(=O)Nc1ccc(S(=O)(=O)Nc2cc([N+](=O)[O-])ccc2C)cc1 returned POLB inh 11.0%, Pol eta inh -1.2%, FEN1 inh -5.1%, PGK inhibitor 9.4%, Pol iota inh 41.6% and POLK inh -3.2%.
CCCN1C(=O)c2ccccc2NC1c1ccc(OC)c(COc2ccc([N+](=O)[O-])cc2)c1 (configuration not stated) was read as FEN1 inh -19.7%, Pol iota inh 7.6% and POLK inh 5.0%.
`O=C(N/N=C/C(Br)=C/c1ccccc1)c1n[nH]c2c1CCC2` gave POLB inh 3.0%, Pol eta inh inconclusive, FEN1 inh -10.0%, PGK inhibitor 3.7%, Pol iota inh 3.55µM* and POLK inh inconclusive.
Screening COc1ccc(CCNC(=O)CCCn2nc(C)c3sc4ccccc4c3c2=O)cc1OC returned POLB inh 35.5µM*, Pol eta inh -12.8%, FEN1 inh 44.7µM*, PGK inhibitor inactive, Pol iota inh -13.0% and POLK inh -43.2%.
Clc1ccc(CSc2nnc(-c3cccnc3)n2Cc2ccco2)c(Cl)c1 was read as POLB inh 50.1µM*, Pol eta inh inconclusive, FEN1 inh 0.0%, PGK inhibitor -4.7%, Pol iota inh -6.7% and POLK inh -22.9%.
Screening COc1ccc2c(c1)CCc1sc(NC(=O)c3cccc(Br)c3)nc1-2 returned POLB inh 2.5%, Pol eta inh -0.4%, FEN1 inh -20.5%, PGK inhibitor -7.1%, Pol iota inh 4.2% and POLK inh -12.6%[60.1 µM].
For O=c1c(Cl)c(N/N=C/c2ccc(Br)cc2)cnn1-c1ccccc1 the results were POLB inh 17.8µM*, Pol eta inh inconclusive, FEN1 inh inconclusive, PGK inhibitor -1.0%, Pol iota inh inconclusive and POLK inh inconclusive.
Screening CCOc1ccc(NS(=O)(=O)c2c(C)nc3sc(C)c(C)n3c2=O)cc1 returned POLB inh -1.6%, Pol eta inh -19.4%, FEN1 inh -2.6%, PGK inhibitor -3.3%, Pol iota inh -17.1% and POLK inh -17.2%.
Cc1c(O)ccc2c1OC(C)(C)CC2 was read as FEN1 inh 7.8%, Pol iota inh 53.1% and POLK inh -8.4%.
`Cc1cnc2ccc(I)cc2c1/C=C/c1ccc(N(C)C)cc1` gave FEN1 inh -30.4%, Pol iota inh -22.3% and POLK inh -39.4%.
